{
  "source": "paper PMC7862700",
  "about": "“An all-to-all approach to the identification of sequence-specific readers for epigenetic DNA modifications on cytosine”",
  "assay_in_all_cases": "DAPPL (digital affinity profiling via proximity ligation, sequencing); 10 mM Tris-HCl pH 7.5, 50 mM NaCl, 1 mM DTT, 4% glycerol, room temperature, 30 min; GST-TFs on glutathione beads, 16-mer random dsDNA library, 0.1% formaldehyde crosslink after washing; high values mean tight binding",
  "details_in_all_cases": "protein: recombinant; tags: N-terminal GST; dsDNA, one strand shown",
  "key": {"FLI1": {"target": "T1, FLI1 (Homo sapiens, UniProt Q01543 1-452)", "T1 sequence": "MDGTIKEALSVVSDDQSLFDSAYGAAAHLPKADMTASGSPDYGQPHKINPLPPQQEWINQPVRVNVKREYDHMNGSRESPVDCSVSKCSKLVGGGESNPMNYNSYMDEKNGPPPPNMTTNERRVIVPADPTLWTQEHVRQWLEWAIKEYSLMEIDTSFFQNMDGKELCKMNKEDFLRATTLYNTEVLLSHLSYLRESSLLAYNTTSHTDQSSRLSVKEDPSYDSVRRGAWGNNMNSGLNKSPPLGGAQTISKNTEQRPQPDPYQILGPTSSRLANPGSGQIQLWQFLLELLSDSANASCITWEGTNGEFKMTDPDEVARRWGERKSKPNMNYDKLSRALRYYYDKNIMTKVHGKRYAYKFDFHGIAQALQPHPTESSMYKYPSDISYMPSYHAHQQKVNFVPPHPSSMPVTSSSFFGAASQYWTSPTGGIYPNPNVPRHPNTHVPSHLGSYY", "procedure,_shortened": "(§1)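 A tag-only sample was pooled with DNA-barcoded human transcription factors that had been expressed in yeast as GST fusions and captured on glutathione beads. The pools were incubated for 30 min at room temperature with 200 nmole of a random double-stranded 16-mer DNA library in Tris/NaCl/DTT/glycerol buffer, then washed, crosslinked with 0.1% formaldehyde, proximity-ligated (BsaI/T4 ligase, 1 h, 37 °C), PCR-amplified and sequenced on an Illumina NextSeq500. Binding signal is each hexamer's read frequency for a factor divided by its frequency for the tag-only sample.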"}, "ELK1": {"target": "T2, ELK1 (Homo sapiens, UniProt P19419 1-428)", "T2 sequence": "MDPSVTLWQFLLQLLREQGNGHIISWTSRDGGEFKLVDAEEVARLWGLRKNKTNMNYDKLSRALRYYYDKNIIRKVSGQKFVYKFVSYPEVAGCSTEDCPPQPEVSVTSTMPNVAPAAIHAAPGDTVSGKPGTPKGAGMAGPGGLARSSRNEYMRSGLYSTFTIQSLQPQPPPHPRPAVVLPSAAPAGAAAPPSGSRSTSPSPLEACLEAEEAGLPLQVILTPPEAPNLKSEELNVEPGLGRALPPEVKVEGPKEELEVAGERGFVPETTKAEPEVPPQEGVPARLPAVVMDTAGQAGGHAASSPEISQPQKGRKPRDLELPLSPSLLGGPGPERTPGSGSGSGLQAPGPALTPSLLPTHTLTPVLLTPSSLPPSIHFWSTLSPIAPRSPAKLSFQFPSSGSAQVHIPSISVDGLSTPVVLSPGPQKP", "procedure,_shortened": "as §1"}, "GABPA": {"target": "T3, GABPA (Homo sapiens, UniProt Q06546 1-454)", "T3 sequence": "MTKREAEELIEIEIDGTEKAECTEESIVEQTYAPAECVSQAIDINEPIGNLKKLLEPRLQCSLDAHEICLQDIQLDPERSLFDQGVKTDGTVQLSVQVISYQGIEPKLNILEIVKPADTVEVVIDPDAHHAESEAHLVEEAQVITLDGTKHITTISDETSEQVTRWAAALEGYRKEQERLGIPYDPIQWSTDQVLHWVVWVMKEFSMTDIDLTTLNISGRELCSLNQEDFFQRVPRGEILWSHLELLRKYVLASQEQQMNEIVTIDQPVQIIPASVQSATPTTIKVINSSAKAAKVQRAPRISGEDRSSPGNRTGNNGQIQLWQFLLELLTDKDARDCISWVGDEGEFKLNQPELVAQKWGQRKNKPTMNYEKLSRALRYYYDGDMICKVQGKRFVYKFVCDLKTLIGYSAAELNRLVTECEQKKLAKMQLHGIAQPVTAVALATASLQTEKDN", "procedure,_shortened": "as §1"}, "ERG": {"target": "T4, ERG (Homo sapiens, UniProt P11308 1-479)", "T4 sequence": "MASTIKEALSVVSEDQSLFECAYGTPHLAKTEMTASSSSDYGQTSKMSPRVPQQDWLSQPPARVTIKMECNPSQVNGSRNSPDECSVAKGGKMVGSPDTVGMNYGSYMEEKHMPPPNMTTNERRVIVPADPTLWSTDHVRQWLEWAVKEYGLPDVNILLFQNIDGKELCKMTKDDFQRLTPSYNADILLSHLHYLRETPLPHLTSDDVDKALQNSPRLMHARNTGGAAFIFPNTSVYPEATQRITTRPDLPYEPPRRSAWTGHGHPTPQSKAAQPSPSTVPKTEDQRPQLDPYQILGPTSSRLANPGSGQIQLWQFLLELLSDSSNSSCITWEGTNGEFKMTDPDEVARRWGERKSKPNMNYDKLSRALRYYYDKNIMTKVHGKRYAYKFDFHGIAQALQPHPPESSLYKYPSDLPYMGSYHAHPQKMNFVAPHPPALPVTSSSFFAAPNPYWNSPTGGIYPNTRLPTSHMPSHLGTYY", "procedure,_shortened": "as §1"}, "ELF1": {"target": "ELF1 (Homo sapiens, UniProt P32519 1-619)", "sequence (P32519 whole entry)": "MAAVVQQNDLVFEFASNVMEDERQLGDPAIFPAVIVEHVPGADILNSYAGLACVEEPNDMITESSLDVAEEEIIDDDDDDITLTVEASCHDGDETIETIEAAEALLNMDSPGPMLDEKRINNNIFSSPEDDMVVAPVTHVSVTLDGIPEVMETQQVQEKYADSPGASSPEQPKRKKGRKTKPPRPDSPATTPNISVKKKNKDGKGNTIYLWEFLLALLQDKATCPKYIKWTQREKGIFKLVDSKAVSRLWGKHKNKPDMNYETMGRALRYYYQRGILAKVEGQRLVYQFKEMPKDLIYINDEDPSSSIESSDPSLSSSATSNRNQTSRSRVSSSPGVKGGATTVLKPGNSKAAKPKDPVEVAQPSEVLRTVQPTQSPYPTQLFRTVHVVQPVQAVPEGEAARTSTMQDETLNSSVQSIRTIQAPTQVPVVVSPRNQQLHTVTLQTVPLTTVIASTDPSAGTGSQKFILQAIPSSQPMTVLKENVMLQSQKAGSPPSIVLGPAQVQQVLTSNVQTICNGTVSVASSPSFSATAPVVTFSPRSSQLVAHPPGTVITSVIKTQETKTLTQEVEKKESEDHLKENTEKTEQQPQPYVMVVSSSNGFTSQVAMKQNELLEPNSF", "procedure,_shortened": "as §1"}, "EHF": {"target": "T5, EHF (Homo sapiens, UniProt Q9NZC4 1-300)", "T5 sequence": "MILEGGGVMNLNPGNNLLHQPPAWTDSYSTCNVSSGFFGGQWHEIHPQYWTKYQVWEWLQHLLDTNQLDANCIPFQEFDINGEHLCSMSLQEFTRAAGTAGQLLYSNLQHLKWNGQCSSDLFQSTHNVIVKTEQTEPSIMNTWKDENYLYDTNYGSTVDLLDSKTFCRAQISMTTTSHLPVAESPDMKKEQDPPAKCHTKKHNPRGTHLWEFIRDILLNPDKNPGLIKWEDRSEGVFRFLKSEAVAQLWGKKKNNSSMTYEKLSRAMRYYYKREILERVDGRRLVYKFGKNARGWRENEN", "procedure,_shortened": "as §1"}, "SPI1": {"target": "SPI1 (Homo sapiens, UniProt P17947 1-270)", "procedure,_shortened": "as §1"}, "SPIB": {"target": "SPIB (Homo sapiens, UniProt Q01892 1-262)", "sequence (Q01892 whole entry)": "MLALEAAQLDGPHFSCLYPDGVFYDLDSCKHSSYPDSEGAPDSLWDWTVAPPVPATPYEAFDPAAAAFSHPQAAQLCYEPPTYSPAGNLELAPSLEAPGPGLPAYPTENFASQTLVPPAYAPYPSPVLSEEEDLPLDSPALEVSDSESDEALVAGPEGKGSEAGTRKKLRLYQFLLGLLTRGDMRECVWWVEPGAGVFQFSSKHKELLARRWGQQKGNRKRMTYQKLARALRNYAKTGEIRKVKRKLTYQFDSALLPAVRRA", "procedure,_shortened": "as §1"}, "ELK3": {"target": "T6, ELK3 (Homo sapiens, UniProt P41970 1-407)", "T6 sequence": "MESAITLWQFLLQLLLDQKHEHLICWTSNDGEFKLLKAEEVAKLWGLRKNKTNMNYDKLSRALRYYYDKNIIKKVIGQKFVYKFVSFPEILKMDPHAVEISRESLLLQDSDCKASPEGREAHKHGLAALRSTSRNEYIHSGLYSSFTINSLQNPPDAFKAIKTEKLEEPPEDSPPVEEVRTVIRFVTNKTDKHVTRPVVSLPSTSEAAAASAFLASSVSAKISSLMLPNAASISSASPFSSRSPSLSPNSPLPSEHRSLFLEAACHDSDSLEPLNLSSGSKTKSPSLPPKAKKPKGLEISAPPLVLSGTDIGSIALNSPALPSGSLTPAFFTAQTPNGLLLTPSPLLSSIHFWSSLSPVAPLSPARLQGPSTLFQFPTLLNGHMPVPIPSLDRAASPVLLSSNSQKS", "procedure,_shortened": "as §1"}},
  "data": [
    {"sequence": "CTACTA", "values": [
      {"measurement": "binding signal", "setting": "FLI1", "result": "1.32 fold enrichment (6-mer frequency, TF over GST control)"},
      {"measurement": "binding signal", "setting": "ELK1", "result": "1.36 fold enrichment (6-mer frequency, TF over GST control)"},
      {"measurement": "binding signal", "setting": "GABPA", "result": "1.34 fold enrichment (6-mer frequency, TF over GST control)"},
      {"measurement": "binding signal", "setting": "ERG", "result": "1.24 fold enrichment (6-mer frequency, TF over GST control)"},
      {"measurement": "binding signal", "setting": "ELF1", "result": "1.39 fold enrichment (6-mer frequency, TF over GST control)"},
      {"measurement": "binding signal", "setting": "EHF", "result": "1.33 fold enrichment (6-mer frequency, TF over GST control)"},
      {"measurement": "binding signal", "setting": "SPI1", "result": "1.32 fold enrichment (6-mer frequency, TF over GST control)"},
      {"measurement": "binding signal", "setting": "SPIB", "result": "1.3 fold enrichment (6-mer frequency, TF over GST control)"},
      {"measurement": "binding signal", "setting": "ELK3", "result": "1.37 fold enrichment (6-mer frequency, TF over GST control)"}
    ]}
  ]
}
